A structure can be active in one record and inactive in another. Activity calls are given as the source filed them. The calls were made as follows: active = hit-call score of the fitted dose curve at least 0.9, where 1 is the maximum; inactive = score below 0.9.

Read-out in the assay: Collagen III, COL3A1 (gene 1281)
Kind of assay: BSK_hDFCGF_CollagenIII: BioMAP Diversity Plus: hDFCGF Assay for Collagen III Biomarker Activity (AID 2283056). The following applies: primary human foreskin fibroblasts; actives raise or lower the signal. The protocol: BSK_hDFCGF is a cell-based, multiplexed-readout assay that uses foreskin fibroblast, a human skin primary cell, with measurements taken at 24 hours after chemical dosing in a 96-well plate.BSK_hDFCGF_CollagenIII is an assay component measured in the BSK_hDFCGF assay. It measures Collagen antibody related to regulation of gene expression using ELISA technology.Data from the assay component BSK_hDFCGF_CollagenIII was analyzed into 1 assay endpoint. This assay endpoint, BSK_hDFCGF_CollagenIII, was analyzed with bidirectional fitting relative to DMSO as the negative control and baseline of activity. Using a type of binding reporter, gain or loss-of-signal activity can be used to understand changes in the signaling as they relate to the gene COL3A1. Furthermore, this assay endpoint can be referred to as a primary readout, because this assay has produced multiple assay endpoints where this one serves a signaling function. To generalize the intended target to other relatable targets, this assay endpoint is annotated to the cell adhesion molecules intended target family, where the subfamily is collagen.
The levels of cell surface (or secreted, indicated by the prefix "s") biomarker endpoints were measured by ELISA. Overt cytotoxicity to cells in confluent adherent cultures (all systems other than the BT system) was assessed by measuring total protein levels using sulforhodamine B (SRB) staining in parallel cultures at the time of biomarker measurements, indicated as SRB endpoints. For proliferation assays for adherent cell types, individual cell types are cultured at sub-confluence and relative cell numbers quantified by SRB staining at time points optimized for each system (48 h: 3C and CASM3C systems; 72 h: BT and HDF3CGF systems; 96 h: SAg system). SRB was performed by staining cells with 0.1% SRB after fixation with 10% TCA and reading wells at 560 nm.Viability and proliferation of PBMC (T cells) was quantified by Alamar Blue reduction for the SAg and BT systems. For PBMC viability (referred to as PBMC Cytotoxicity within the assay endpoint names), cells were plated (75,000/well in a 96-well plate) and then chemical samples added for 1 h before addition of activators, SEB and TSST-1 (20 ng/mL final concentration each). Cells were incubated for 90 h. Then, Alamar Blue (20 uL/well) (Invitrogen, Cat DAL1100) was added for 6 h, and the plates were read with a fluorescence microplate reader at 546/580 nm (excitation/emission). For PBMC proliferation, cells were plated and activated as above but incubated for only 16 h prior to addition of Alamar Blue. Plates were read after 6 h.
Take `c1ccc2sc(SN(C3CCCCC3)C3CCCCC3)nc2c1`: the outcome was inactive.
The same measure, in the same setting: the value for `Cc1cc(C2(c3cc(C)c(O)cc3C)OS(=O)(=O)c3ccccc32)c(C)cc1O` was “inactive”.
Take `CCn1c2ccccc2c2cc(N)ccc21`: the outcome was inactive.
On the same count and under the same terms, in the case of `Nc1cc([N+](=O)[O-])ccc1O` it was “inactive”; in that of `C=C[Si](OCC)(OCC)OCC`, “inactive”.
Consider `CCCCCCCCC=O`, for which the result was inactive.
As to `CC(C)(COC(=O)c1ccccc1)COC(=O)c1ccccc1`, the AC50 was 16.7 µM (active).
Consider `C[C@H]1C[C@@H]2[C@H]([C@@H](O)C[C@@]3(C)[C@H]2CC[C@]3(O)C(=O)CO)[C@@]2(C)C=CC(=O)C=C12`, for which the result was inactive.
Turning to `CC1COc2ccccc2N1C(=O)C(Cl)Cl` (stereo not given), the AC50 is 0.0289 µM (active).
On to `CC(=O)/C=C/C1=C(C)CCCC1(C)C`, for which the result was inactive.
`CC[Si](OC(C)=O)(OC(C)=O)OC(C)=O`: the AC50 was 5.47 µM (active) and the outcome was inactive.
`O=C1OC2(c3cc(Br)c(O)c(Br)c3Oc3c2cc(Br)c(O)c3Br)c2c(Cl)c(Cl)c(Cl)c(Cl)c21`: the AC50 was 4.38 µM (active).
Regarding `CC(=O)[C@H]1CC[C@H]2[C@@H]3CC=C4C[C@@H](O)CC[C@]4(C)[C@H]3CC[C@]12C`, the AC50 was 5.69 µM (active) and the result was inactive.
Regarding `OC1OC[C@@H](O)[C@H](O)[C@H]1O` (stereo not given in full), the result was inactive.
As to `N#Cc1ccc(CC(=NNC(=O)Nc2ccc(OC(F)(F)F)cc2)c2cccc(C(F)(F)F)c2)cc1`, the outcome was inactive.
Still for that read-out and setting: in the case of `CN(CCOc1ccc(CC2SC(=O)NC2=O)cc1)c1ccccn1` (stereo not given) it was “inactive”; in that of `Nc1cc([N+](=O)[O-])ccc1Cl`, “inactive”.
Take `CCCCC/C=C/C=C/C=O`: the AC50 was 10.8 µM (active).
For the compound `O=C(O)C[C@H](O)C[C@H](O)/C=C/c1c(C2CC2)nc2ccccc2c1-c1ccc(F)cc1`, the outcome was inactive.
On the same count and under the same terms, in the case of `C#C[C@]1(O)CC[C@H]2[C@@H]3CCC4=Cc5oncc5C[C@]4(C)[C@H]3CC[C@@]21C` it was “inactive”.
`CCc1c(C)cc(N)c(CC)c1N`: the outcome was inactive.
As for `CC(=O)OCCC(C)CC(C)(C)C` (stereo not given), the result was inactive.
Same read-out and setting: the value for `O=[N+]([O-])c1cc(C(F)(F)F)ccc1Cl` was “inactive”; that for `CCCCCCCCCCCCCCCCCC(=O)OCC(CC)CCCC` (stereo not given) was “inactive”.
As for `O=C1CCCCCCCCCCCCCCO1`, the half-maximal activity concentration (AC50) was 11.4 µM (active).
As for `CCCCCCCCCC=O`, the result was inactive.
On the same count and under the same terms, the value for `Cc1ccc2n[nH]nc2c1` was “inactive”.
Take `O=C(O)c1cn(-c2ccc(F)cc2)c2cc(N3CCNCC3)c(F)cc2c1=O`: the result was inactive.
Regarding `Cc1ccc(O)c(C(C)(C)C)c1`, the AC50 is 30.4 µM (active).
For the compound `O=P(c1ccccc1)(c1ccccc1)c1ccccc1`, the result was inactive.
Regarding `COc1cc(C=O)ccc1OC(=O)C(C)C`, the result was inactive.
Turning to `BrC1CCC(Br)C(Br)CCC(Br)C(Br)CCC1Br` (stereo not given), the result was inactive.
Still for that read-out and setting: the value for `CNC[C@H](O)c1cccc(O)c1` was “inactive”; that for `CCC(=O)OCc1ccccc1` was “inactive”; that for `c1ccc2c(c1)c1cccc3ccc4cccc2c4c31` was “inactive”.
In the case of `NCCNCCN`, the outcome was inactive.
Regarding `O=C(O)c1cn(C2CC2)c2cc(N3CCNCC3)c(F)cc2c1=O`, the outcome was inactive.
As to `Cc1ccc(Nc2ccc(O)c3c2C(=O)c2ccccc2C3=O)cc1`, the outcome was inactive.

Source of the values: PubChem BioAssay (EPA / NIEHS).
